Compound activity deposited in PubChem by National Center for Advancing Translational Sciences (NCATS).
Hits are enriched below; roughly 19% of the tested compounds scored in any of these assays.
DT40 TDP1 CPT: qHTS for Inhibitors of human tyrosyl-DNA phosphodiesterase 1 (TDP1): qHTS in cells in presence of CPT; chicken DT40 Tdp1-/-;hTDP1 cells + 20 nM CPT, ATP luminescence, 48 h; Potency, µM (doses to about 46.2 µM), for the others: top-dose activity change, negative = growth inhibition, usual class: inhibitors; 420,000 tested, 12% active; AID 686979, 2013; further: potency means the concentration at half of the fitted maximal effect; nearly all actives have a fitted effect of over 55% in size
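Chicken DT40 Tdp1-/- cells complemented with human TDP1, 400 cells/well, exposed to compounds plus 20 nM camptothecin for at least 48 h at 37 C; viability read as ATP content by CellTiter-Glo luminescence.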
DT40 TDP1 no CPT: qHTS for Inhibitors of human tyrosyl-DNA phosphodiesterase 1 (TDP1): qHTS in cells in absence of CPT | Potency, µM (highest dose often 46.2 µM), for inactives: at the top dose activity change, negative = growth inhibition, usual class: inhibitors | 420,000 tested, 15% active | AID 686978, 2013 | DT40 Tdp1-/- hTDP1 cells, no CPT, ATP luminescence, 48 h; further: potency means the concentration at half of the fitted maximal effect; nearly all actives have a fitted effect of over 55% in size
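Luminescent ATP content (CellTiter-Glo) served as the growth readout. Knockout chicken DT40 cells expressing human TDP1 were exposed to compounds without camptothecin for a minimum 48 hr at 37 °C.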
HT1080 IDH1KD tx: qHTS for induction of synthetic lethality in tumor cells producing 2HG: qHTS for the HT-1080-IDH1KD cell line; Potency, µM (doses to about 46.1 µM), for inactives: top-dose activity, negative = toxicity, most hits filed as cytotoxic; HT-1080 IDH1 knockdown viability, ATP luminescence, 48 h; 360,000 tested, 2% active; AID 686971, 2013;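 further: potency means the concentration at half of the fitted maximal effect; 0% = DMSO wells and -100% = cell-free medium wells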
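Luminescent ATP read-out (CellTiter-Glo, 10 min at room temperature) after 48 h compound exposure at 37 °C gave viability of IDH1-knockdown HT-1080 cells. Activity was normalised to DMSO and cell-free wells, then fitted as concentration-response curves.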
IL-1B inflam inh: qHTS for Inhibitors of Inflammasome Signaling: IL-1-beta AlphaLISA Primary Screen; 360,000 tested, 4.7% active; activity change, % at 57.5 µM; THP-1 LPS/ATP IL-1B secretion, AlphaLISA, 16 h; stronger effect = lower value; AID 743279, 2014; in the data active means activity change below about -50%; inconclusive means mostly about -30% to -49%
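THP-1 cells pretreated 1 hr with compounds (up to 57.5 uM final), then stimulated with LPS (250 ng/mL final) plus ATP (1.25 mM final); secreted IL-1B measured by AlphaLISA after 16 hr, decreased signal indicating inhibition.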
HT1080NT lethal: qHTS for induction of synthetic lethality in tumor cells producing 2HG: qHTS for the HT-1080-NT fibrosarcoma cell line; HT-1080-NT fibrosarcoma viability, CellTiter-Glo ATP luminescence, 48 h; Potency, µM (titrated, usually from 46.1 µM), for inactives: at the top dose activity, negative = less viability, most hits filed as cytotoxic; 360,000 tested, 1.6% active;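 further: NT is the 2HG producing partner of a matched IDH1 knockdown line; potency means the concentration at half of the fitted maximal effect; 0% = DMSO-treated cells and -100% = media-only wells without cells; nearly all actives have a fitted effect of over 55% in size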
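HT-1080-NT fibrosarcoma cells (2HG-overproducing), 750 cells/well in RPMI with 5% FBS, dosed after 2 h and incubated 48 h at 37C. CellTiter-Glo luminescence normalized to DMSO and no-cell wells; concentration-response curves fitted and classed.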
* = called active by the depositor; u = inconclusive; x = not tested or not shown; [ ] = dose if it differs, or a comment. Unless noted, the call rests on the fitted dose curve; in most records, active means well fitted curve in the direction sought with a large enough effect; inconclusive means small, poorly fitted or top-dose-only effect, or another doubt; inactive means no such curve, though single readings can be large; an effect the other way counts as inactive or inconclusive. Unless noted, on the % scale 0 is the no-effect control and ±100 the full control effect.

SMILES | DT40 TDP1 CPT | DT40 TDP1 no CPT | HT1080 IDH1KD tx | IL-1B inflam inh | HT1080NT lethal
COc1ccc(OC)c(CNC(=O)c2coc(=O)c3ccccc23)c1 | -30% | u | -27% | -7 | -10%
NNC(=O)CNC(c1ccccc1)c1cc(Br)ccc1N (centres undefined) | 8% | -13% | u | -72* | -29%
CN(CC(=O)Nc1ccc(Cl)c(S(=O)(=O)N2CCOCC2)c1)C(=O)c1ccc(C#N)cc1 | -3% | 26% | 1% | 15 | 0%
CCCOc1ccc(F)cc1-c1cc(C(=O)Nc2cc(OC)c(OC)c(OC)c2)[nH]n1 | 8.2µM* | 15µM* | u | -11 | u
CO/N=C/C=C1/N(C)c2ccccc2C1(C)C | u | -6% | 9% | -19 | 0%
Cc1ccc(Sc2nnc(Cc3ccccc3)c3ccccc23)cc1 | 26µM* | 23µM* | -11% | -89* | -5%[9.24 µM]
CCCS(=O)(=O)N1CC(=O)N(c2cccc(Cl)c2C)C(C)(C(=O)NC2CCCC2)C1 (centres undefined) | -22% | -1% | x | x | x
Cc1ccc(-c2nn(Cc3ccccc3)cc2C(=O)NCC2CCCO2)cc1 (centres undefined) | 1% | -16% | 5% | -4 | 3%
CCCC(=O)OC1=CN(Cc2ccccc2)S(=O)(=O)c2ccccc21 | 3% | -22% | x | x | x
Cc1cc(C)cc(OCC(=O)OC(C)C(=O)Nc2ccc(Cl)cn2)c1 (centres undefined) | 5% | -2% | 0% | 5 | 8%
CCc1cc(-c2n[nH]c(C)c2-c2nc3ccccc3n2C)c(O)c(CN2CCN(C)CC2)c1O | -18% | -10% | u | -12 | u
CC(=O)Nc1ccc(S(=O)(=O)Nc2nnc(C)s2)cc1 | -14% | -14% | 0% | 20 | 3%
O=C(/C=C/c1ccc(Cl)cc1Cl)N(Cc1ccccc1)C1CCS(=O)(=O)C1 (centres undefined) | u | u | u | u | -25%
Cc1ccccc1-n1c(SCC(=O)O)nc2sc3c(c2c1=O)CCCC3 | -18% | -1% | 2% | 24 | -19%
Cc1ccccc1-c1cccc([C@@H]2C[C@H]3CN(Cc4cccnc4)C(=O)[C@]34CCCN24)c1 | 23µM* | 18µM* | -24% | 0 | -6%
O=C(Nc1ccccc1N1CCOCC1)c1cc(-c2ccco2)nc2ccccc12 | 21µM* | 21µM* | -23% | -17 | u
CCC(C(=O)NCc1ccco1)N(C(=O)CNS(=O)(=O)c1ccc(C)cc1)c1ccccc1F (centres undefined) | -22% | u | 0% | -3 | -2%
Cc1cccc(OCC(=O)N(Cc2ccc(N(C)C)cc2)Cc2ccco2)c1C | u | 7.3µM* | x | x | x
CCn1c2c(c(=O)n3ncc(C(=O)Nc4ccc(F)cc4Cl)c13)CN(Cc1ccc(OC)cc1)CC2 | u | 23µM* | x | x | x
C=CCNC(=O)C1(c2ccccc2)CC1(Cl)Cl (centres undefined) | 25% | -22% | -2% | 17 | -5%
COc1cc(/C=C/C(=O)OCC(=O)N2CCCC2)cc(OC)c1OC | 14% | 5% | 7% | -7 | 3%
Cc1ccccc1OCCCCn1c(C2CC(=O)N(c3ccccc3Cl)C2)nc2ccccc21 (centres undefined) | u | -18% | x | x | x
COc1ccc(-n2cc(CNCC3CC(=O)N(C4CC4)C3)c(-c3ccccc3Cl)n2)cc1 (centres undefined) | 16µM* | 23µM* | -20% | u | -19%
COc1cc(Cl)ccc1OC1(C)CCN(Cc2ccc3ccccc3c2)C1 (centres undefined) | u | 23µM* | u | 13 | u
